Consider 35 molecules from PubChem BioAssay (Tox21).

Experiment [1] has as its target Acetylcholinesterase (Homo sapiens) (UniProt P22303). Put plainly: Acetylcholinesterase (AChE) small molecule antagonists: enzyme-based qHTS assay (AID 1347397; calls by dose curve; note: nearly all actives have a fitted effect of over 55% in size). The settings on record: Potency: AChE enzyme activity inhibition; outcome: AChE enzyme activity inhibition. In a few lines:
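Recombinant human AChE (50 mU/mL) preincubated with compound 30 min at room temperature; acetylthiocholine plus DTNB then added, and thiocholine formation read colorimetrically after 10 min at room temperature. DMSO served as vehicle control.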

For experiment [2] the target is unchanged. Put plainly: Acetylcholinesterase (AChE) small molecule antagonists: fluorescence cell-based qHTS assay (AID 1347398; calls by dose curve; note: nearly all actives have a fitted effect of over 50% in size). The settings on record: Potency: AChE activity; outcome: AChE activity. In a few lines:
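SH-SY5Y cells (2000/well), attached overnight, incubated with compound 30 min at 37 C. Acetylthiocholine plus Thiolite Green then added for 40 min at room temperature. Thiocholine fluorescence (Ex/Em 490/520 nm) reports cellular AChE activity.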

The target is the same in experiment [3]. The experiment is described as follows: Acetylcholinesterase (AChE) small molecule antagonists: enzyme-based qHTS assay with human liver microsomes (AID 1347399; calls by dose curve; note: nearly all actives have a fitted effect of over 60% in size). The settings on record: Potency: qHTS inhibition; outcome: qHTS inhibition. Put shortly: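 Recombinant human AChE (50 mU/mL in the enzyme mix) and human liver microsomes (0.25 mg/mL final) were preincubated with compound and NADPH (0.25 mg/mL final) for 30 min at 37 C. Acetylthiocholine/DTNB was then added; thiocholine was read colorimetrically after 10 min at room temperature.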

Experiment [4] has as its target Cytochrome P450 2C19 (Homo sapiens) (UniProt P33261). Put plainly: Cytochrome P450 Family 2 Subfamily C Member 19 (CYP2C19) small molecule antagonists: luciferase reporter qHTS assay (AID 1671197). Note: nearly all actives have a fitted effect of over 65% in size. Put shortly: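 CYP2C19 P450-Glo, 1536-well qHTS. Cpd + enzyme/proluciferin substrate 10 min RT; + NADPH regen, 37C 1 h; stop with luciferin detection reagent, 20 min RT, luminescence (RLU). Pos ctrl ketoconazole.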

The target in experiment [5] is Cytochrome P450 1A2 (Homo sapiens) (UniProt P05177). The experiment is described as follows: Cytochrome P450 Family 1 Subfamily A Member 2 (CYP1A2) small molecule antagonists: luciferase reporter qHTS assay (AID 1671199). Note: nearly all actives have a fitted effect of over 50% in size. Put shortly: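 Human CYP1A2 activity measured with a P450-Glo proluciferin substrate; compounds in DMSO preincubated 10 min at room temperature with enzyme-substrate mix, then NADPH regeneration system added for 1 h. Luciferin detection reagent, 20 min, luminescence read.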

Experiment [6] addresses Voltage-gated inwardly rectifying potassium channel KCNH2 (Homo sapiens) (UniProt Q12809). Put plainly: Human Ether-a-go-go-Related Gene (hERG) channel small molecule antagonists: fluorescence cell-based qHTS assay (AID 1671200). Note: nearly all actives have a fitted effect of over 50% in size. In a few lines:
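Thallium served as the potassium surrogate; its influx into dye-loaded U2OS cells carrying the channel was measured by fluorescence over 2 min.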

In experiment [7] the target is Cytochrome P450 3A4 (Homo sapiens) (UniProt P08684). The experiment is described as follows: Cytochrome P450 Family 3 Subfamily A Member 4 (CYP3A4) small molecule antagonists: luciferase reporter qHTS assay (AID 1671201). Note: nearly all actives have a fitted effect of over 50% in size. In a few lines:
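Relative luminescence units after 20 min with luciferin detection reagent served as read-out. Beforehand, CYP3A4 turned over a proluciferin substrate for 1 h at room temperature with NADPH regeneration, following 10 min compound preincubation.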

Experiment [8] has as its target Cytochrome P450 2C9 (Homo sapiens) (UniProt P11712). The experiment is described as follows: Cytochrome P450 Family 2 Subfamily C Member 9 (CYP2C9) small molecule antagonists: luciferase reporter qHTS assay (AID 1671198). Note: nearly all actives have a fitted effect of over 50% in size. Put shortly:
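P450-Glo proluciferin substrate with CYP2C9 enzyme; 10 min RT preincubation, then NADPH regeneration 1 h at 37C; luciferin detection reagent 20 min RT, luminescence in relative luminescence units.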

Experiment [9] concerns the target Cytochrome P450 2D6 (Homo sapiens) (UniProt P10635). The experiment is described as follows: Cytochrome P450 Family 2 Subfamily D Member 6 (CYP2D6) small molecule antagonists: luciferase reporter qHTS assay (AID 1671196). Note: nearly all actives have a fitted effect of over 50% in size. In a few lines: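 CYP2D6 enzyme–substrate mix was held with compound for 10 min at room temperature, then NADPH regeneration solution was added and the reaction ran 1 h at room temperature. Luciferin product was detected by luminescence after 20 min with detection reagent.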

Several values for one entry are separate records, joined by “and”; a condition that tells them apart may be missing. Identical values can stand only once. Inconclusive results are not listed. Some structures have more than one record in an assay (separate samples or runs), and their calls can disagree. Activity calls are given as the source filed them. Unless noted, calls come from the whole dose curve; as a rule, active = well fitted curve in the direction sought with a large enough effect in the repeat runs; inconclusive = weak or mixed curves; inactive = no such curve, though single readings can be large; an effect the other way counts as inactive or inconclusive.
Potency is the fitted concentration of half-maximal effect.

Chain of Cytochrome P450 2D6 (Homo sapiens) (P10635 whole entry, looked up): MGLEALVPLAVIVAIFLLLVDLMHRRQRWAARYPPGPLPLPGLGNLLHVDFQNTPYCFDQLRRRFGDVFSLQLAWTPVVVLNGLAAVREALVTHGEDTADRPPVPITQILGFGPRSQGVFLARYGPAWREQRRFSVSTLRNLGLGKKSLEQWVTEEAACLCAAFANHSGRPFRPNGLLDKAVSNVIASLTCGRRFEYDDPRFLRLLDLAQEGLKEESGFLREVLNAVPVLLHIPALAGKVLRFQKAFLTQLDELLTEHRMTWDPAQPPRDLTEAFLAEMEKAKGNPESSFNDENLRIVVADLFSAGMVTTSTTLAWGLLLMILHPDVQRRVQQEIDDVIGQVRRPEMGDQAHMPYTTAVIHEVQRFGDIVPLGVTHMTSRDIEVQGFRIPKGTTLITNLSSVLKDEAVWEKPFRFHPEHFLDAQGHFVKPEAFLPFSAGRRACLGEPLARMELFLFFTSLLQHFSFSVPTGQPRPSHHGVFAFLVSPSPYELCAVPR
Chain of Cytochrome P450 3A4 (Homo sapiens) (P08684 whole entry, looked up): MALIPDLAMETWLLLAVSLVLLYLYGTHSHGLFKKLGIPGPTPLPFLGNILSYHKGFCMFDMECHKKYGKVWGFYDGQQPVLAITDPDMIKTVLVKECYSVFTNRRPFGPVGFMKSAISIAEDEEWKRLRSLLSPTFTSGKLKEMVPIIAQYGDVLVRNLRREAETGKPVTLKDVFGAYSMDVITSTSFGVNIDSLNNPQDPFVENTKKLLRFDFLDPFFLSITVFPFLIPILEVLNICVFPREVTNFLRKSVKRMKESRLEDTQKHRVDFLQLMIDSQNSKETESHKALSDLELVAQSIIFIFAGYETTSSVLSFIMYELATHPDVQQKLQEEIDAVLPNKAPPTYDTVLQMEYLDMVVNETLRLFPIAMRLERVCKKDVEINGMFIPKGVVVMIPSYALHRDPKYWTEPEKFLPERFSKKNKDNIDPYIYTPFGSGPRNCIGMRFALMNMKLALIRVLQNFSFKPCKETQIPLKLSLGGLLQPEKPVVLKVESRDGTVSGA
Chain of Cytochrome P450 2C9 (Homo sapiens) (P11712 whole entry, looked up): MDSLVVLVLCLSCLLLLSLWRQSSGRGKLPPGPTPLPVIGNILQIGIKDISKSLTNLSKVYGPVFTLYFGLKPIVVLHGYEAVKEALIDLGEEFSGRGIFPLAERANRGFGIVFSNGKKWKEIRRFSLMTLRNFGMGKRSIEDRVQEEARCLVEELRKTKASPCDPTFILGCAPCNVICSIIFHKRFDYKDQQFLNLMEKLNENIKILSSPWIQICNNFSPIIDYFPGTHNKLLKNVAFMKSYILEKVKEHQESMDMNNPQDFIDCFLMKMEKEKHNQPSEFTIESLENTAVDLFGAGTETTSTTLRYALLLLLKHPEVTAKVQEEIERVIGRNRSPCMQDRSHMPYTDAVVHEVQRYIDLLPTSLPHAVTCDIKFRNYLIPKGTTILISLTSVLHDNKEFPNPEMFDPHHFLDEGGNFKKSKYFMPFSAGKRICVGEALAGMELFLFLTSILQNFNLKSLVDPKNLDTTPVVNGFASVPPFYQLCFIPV
Chain of Cytochrome P450 1A2 (Homo sapiens) (P05177 whole entry, looked up): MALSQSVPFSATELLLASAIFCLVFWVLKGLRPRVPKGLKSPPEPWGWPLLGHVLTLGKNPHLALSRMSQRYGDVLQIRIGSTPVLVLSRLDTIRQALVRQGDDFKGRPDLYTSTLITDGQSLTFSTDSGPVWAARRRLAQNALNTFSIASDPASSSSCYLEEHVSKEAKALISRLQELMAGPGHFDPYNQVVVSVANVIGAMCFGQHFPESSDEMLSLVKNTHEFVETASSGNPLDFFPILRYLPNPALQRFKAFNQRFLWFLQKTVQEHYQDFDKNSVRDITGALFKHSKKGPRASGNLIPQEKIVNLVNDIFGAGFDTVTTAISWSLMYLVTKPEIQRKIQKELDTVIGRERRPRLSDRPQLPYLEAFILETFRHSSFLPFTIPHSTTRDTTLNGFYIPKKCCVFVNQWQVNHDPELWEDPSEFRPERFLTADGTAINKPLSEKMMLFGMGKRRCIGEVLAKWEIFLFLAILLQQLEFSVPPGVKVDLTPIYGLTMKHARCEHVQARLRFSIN
Chain of Voltage-gated inwardly rectifying potassium channel KCNH2 (Homo sapiens) (Q12809 whole entry, looked up): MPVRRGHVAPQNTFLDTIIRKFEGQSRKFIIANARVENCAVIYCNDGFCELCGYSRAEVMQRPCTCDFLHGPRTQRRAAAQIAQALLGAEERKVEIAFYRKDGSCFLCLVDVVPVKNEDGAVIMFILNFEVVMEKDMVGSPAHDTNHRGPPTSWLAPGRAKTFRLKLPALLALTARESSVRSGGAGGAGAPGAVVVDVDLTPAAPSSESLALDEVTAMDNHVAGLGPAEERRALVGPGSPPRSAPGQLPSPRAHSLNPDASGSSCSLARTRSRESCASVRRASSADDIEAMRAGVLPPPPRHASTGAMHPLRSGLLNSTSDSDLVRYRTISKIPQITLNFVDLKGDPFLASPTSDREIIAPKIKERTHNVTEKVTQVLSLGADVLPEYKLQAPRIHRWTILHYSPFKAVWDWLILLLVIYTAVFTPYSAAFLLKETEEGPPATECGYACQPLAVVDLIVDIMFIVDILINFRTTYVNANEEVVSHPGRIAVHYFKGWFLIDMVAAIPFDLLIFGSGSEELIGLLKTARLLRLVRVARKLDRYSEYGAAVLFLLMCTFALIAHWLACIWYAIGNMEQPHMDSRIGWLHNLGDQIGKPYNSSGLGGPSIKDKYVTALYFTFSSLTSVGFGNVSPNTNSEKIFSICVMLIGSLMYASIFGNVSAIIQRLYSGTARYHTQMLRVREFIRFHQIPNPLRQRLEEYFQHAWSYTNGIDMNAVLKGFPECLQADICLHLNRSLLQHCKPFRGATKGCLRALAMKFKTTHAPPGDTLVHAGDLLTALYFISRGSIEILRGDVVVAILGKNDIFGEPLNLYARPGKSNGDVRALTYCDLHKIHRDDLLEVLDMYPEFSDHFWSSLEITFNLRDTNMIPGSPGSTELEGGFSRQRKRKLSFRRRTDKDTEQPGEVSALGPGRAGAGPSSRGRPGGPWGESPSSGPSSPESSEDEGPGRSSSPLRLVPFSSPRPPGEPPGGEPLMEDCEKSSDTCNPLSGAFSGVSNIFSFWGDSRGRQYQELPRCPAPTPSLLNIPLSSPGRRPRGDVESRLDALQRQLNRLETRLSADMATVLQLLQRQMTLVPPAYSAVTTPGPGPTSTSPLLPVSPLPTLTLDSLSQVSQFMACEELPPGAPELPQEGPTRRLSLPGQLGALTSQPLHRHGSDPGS
Chain of Acetylcholinesterase (Homo sapiens) (P22303 whole entry, looked up): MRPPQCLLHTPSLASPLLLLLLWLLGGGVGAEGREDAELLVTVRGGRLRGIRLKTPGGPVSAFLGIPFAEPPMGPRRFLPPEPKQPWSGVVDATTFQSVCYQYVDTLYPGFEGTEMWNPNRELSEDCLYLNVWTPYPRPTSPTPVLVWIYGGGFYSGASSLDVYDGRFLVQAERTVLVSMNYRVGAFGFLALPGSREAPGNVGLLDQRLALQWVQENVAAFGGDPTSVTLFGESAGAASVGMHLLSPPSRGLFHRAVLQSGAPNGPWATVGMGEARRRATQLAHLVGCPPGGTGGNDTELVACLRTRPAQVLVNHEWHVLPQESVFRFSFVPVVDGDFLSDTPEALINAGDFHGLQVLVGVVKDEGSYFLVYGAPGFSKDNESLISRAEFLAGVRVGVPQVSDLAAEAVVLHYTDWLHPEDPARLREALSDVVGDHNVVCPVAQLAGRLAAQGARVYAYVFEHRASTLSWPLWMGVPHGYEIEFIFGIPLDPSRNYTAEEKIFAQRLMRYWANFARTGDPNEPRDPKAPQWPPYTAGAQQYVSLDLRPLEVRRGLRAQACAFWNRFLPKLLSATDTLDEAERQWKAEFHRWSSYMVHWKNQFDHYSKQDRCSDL
Chain of Cytochrome P450 2C19 (Homo sapiens) (P33261 whole entry, looked up): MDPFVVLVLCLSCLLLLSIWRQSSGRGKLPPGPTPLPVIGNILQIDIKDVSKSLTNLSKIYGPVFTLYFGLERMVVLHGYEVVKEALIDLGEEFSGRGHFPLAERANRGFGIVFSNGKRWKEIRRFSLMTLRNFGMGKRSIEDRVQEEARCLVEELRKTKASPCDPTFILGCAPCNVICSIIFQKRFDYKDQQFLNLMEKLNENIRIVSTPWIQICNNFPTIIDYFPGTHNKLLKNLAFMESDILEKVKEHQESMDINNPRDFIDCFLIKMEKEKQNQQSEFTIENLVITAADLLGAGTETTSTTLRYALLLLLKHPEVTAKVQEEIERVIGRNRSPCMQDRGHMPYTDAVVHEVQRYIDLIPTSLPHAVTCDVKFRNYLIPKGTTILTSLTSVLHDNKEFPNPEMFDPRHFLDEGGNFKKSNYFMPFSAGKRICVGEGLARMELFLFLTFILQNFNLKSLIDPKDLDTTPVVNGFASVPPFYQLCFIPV

As for `NCCc1cc(O)c(O)cc1O`, the Potency result in experiment [1], in experiment [2], in [3], in experiment [5], in [6] and in [7] was “inactive” throughout. Besides, the Potency in experiment [4] was 9.77 µM (active).
On to `[Cl-].[Cl-].[Hg+2]`, for which the Potency in experiment [6] is 38.7 µM (active) and 6.92 µM (active).
As for `O=C(N[C@H]1CN2CCC1CC2)c1ccc2c(c1)OCCO2`, the Potency result in experiment [1], in [3], in experiment [4], in [8], in [5] and in experiment [6] was “inactive” throughout. For the same molecule, in experiment [7], the Potency entry was “inactive”.
On to `c1ccc2c(c1)-c1cccc3cccc-2c13`, for which the Potency entry in experiment [6] is “inactive”.
For `O=C(O)c1cc(I)cc(I)c1I`, the Potency entry in experiment [1], in [2], in experiment [3], in experiment [6] and in experiment [7] was “inactive” in each case. For the same molecule, the Potency in [8] was 13.6 µM (active).
As for `C[C@]12C=CC3=C4CCC(=O)C=C4CC[C@H]3[C@@H]1CC[C@@H]2O`, the Potency result in [1], in [2], in [3] and in experiment [6] was “inactive” in each case. Moreover, the Potency in experiment [8] is 35.3 µM (active) and 30.1 µM (active); in [5], 39.7 µM (active); in [7], 31.5 µM (active) and inactive.
Turning to `O=C(O)C(O)C(O)C(=O)O` (centres undefined), the Potency result in experiment [1], in [2] and in experiment [6] was “inactive” in each case.
As for `COc1ccc(C(O)(c2cncnc2)C2CC2)cc1` (centres undefined), the Potency entry in experiment [1], in experiment [2], in [3] and in experiment [6] was “inactive” each time. For the same molecule, the Potency in [4] is 20 µM (active); in experiment [8], 63.3 µM (active); in experiment [7], 0.894 µM (active).
As to `NP(N)(=O)NC(=O)c1ccc(F)cc1`, the Potency entry in [1], in [2], in [3], in experiment [8], in experiment [6] and in experiment [7] was “inactive” each time.
`C[CH2][Hg][S]c1ccccc1C(=O)O`: in experiment [6], the Potency result was “inactive”.
Consider `O=C(O)c1cc(Cl)ccc1Cl`, for which the Potency result in [1], in experiment [3], in experiment [6] and in [7] was “inactive” in each case. Besides, the Potency in experiment [4] is 79.3 µM (active); in experiment [5], 39.7 µM (active).
For `CCOC(=O)c1cn2nc(OP(=S)(OCC)OCC)cc2nc1C`, the Potency in [2] is 39.9 µM (active); in experiment [3], 2 µM (active); in [9], 25.2 µM (active); in experiment [4], 2.52 µM (active); in experiment [8] it was 5.03 µM (active); in [5] it was 8.94 µM (active). The Potency in [7] is 28.3 µM (active).
On to `CCc1ccccc1N`, for which the Potency entry in experiment [1], in [2], in experiment [3] and in experiment [6] was “inactive” each time. Also, the Potency in [4] was 89.4 µM (active).
Turning to `Cc1ccc(N)c(C)c1`, the Potency entry in [9] is “inactive and 896 nM (active)”; in experiment [4], 39.5 µM (active) and 7.12 µM (active); in experiment [8], 35.7 µM (active); in experiment [5], 11.1 µM (active) and 2.83 µM (active); in experiment [7] it was 40 µM (active). For the same molecule, in experiment [6], the Potency entry was “inactive”.
`O=C(O)CCCOc1ccc(Cl)cc1Cl`: the Potency entry in [6] was “inactive”.
Consider `Clc1ccc(Cl)c(Cl)c1`, for which, in experiment [6], the Potency result is “inactive”.
In the case of `CCCN(CCOc1c(Cl)cc(Cl)cc1Cl)C(=O)n1ccnc1`, the Potency result in [1] and in [3] was “inactive” each time. For the same molecule, the Potency was 363 nM (active) and 1 µM (active) in experiment [9]; 22.9 nM (active) and 50.2 nM (active) in experiment [4]; 457 nM (active) and 796 nM (active) in experiment [8]; 129 nM (active) and 224 nM (active) in experiment [5]; 12.6 µM (active) and 19.5 µM (active) in [6]; 32.4 nM (active) and 100 nM (active) in experiment [7].
As for `CCCCCCCCCCCCCCCl`, the Potency entry in [1], in experiment [3], in [9], in [4], in experiment [8] and in [6] was “inactive” throughout. For the same molecule, the Potency result in experiment [7] was “inactive”.
As for `CCC[N+](CCC)(CCC)CCC`, the Potency result in experiment [1], in experiment [2], in [3], in experiment [8] and in [7] was “inactive” in each case.
For `C[C@@H]1C[C@@H]([C@H](O)CC2CC(=O)NC(=O)C2)C(=O)[C@@H](C)C1`, in experiment [6], the Potency entry was “inactive”.
On to `CC(C)c1ccc(OP(=O)(Oc2ccc(C(C)C)cc2)Oc2ccc(C(C)C)cc2)cc1`, for which the Potency was 28.5 µM (active) and 28.3 µM (active) in experiment [1]; 3.58 µM (active) and 3.56 µM (active) and 2.83 µM (active) in experiment [4]; 2.26 µM (active) and 3.17 µM (active) and 2.83 µM (active) in experiment [8]; 22.6 µM (active) and 15.9 µM (active) and 17.8 µM (active) in experiment [5]; 17.5 µM (active) and 21.9 µM (active) in experiment [6]. The Potency result in [3] and in experiment [7] was “inactive” throughout.
On to `COc1cc(CC#N)cc(OC)c1OC`, for which the Potency result in experiment [1], in experiment [2], in experiment [3], in experiment [4], in experiment [8] and in [6] was “inactive” in each case. Also, in experiment [7], the Potency result is “inactive”. Besides, the Potency in experiment [5] was 24.5 µM (active).
As to `CCC1(CCC(C)C)C(=O)NC(=O)NC1=O`, the Potency entry in [1], in experiment [2], in experiment [3] and in experiment [6] was “inactive” each time.
Turning to `Clc1ccc2ccccc2c1`, the Potency result in experiment [1], in experiment [2], in experiment [3], in experiment [4], in experiment [8] and in [6] was “inactive” throughout. Besides, in [7], the Potency entry is “inactive”.
For `CC(C)OC(=O)Cc1ccccc1`, the Potency result in experiment [1], in [2], in [3], in [8], in experiment [6] and in experiment [7] was “inactive” in each case. In addition, in experiment [5], the Potency is 35.9 µM (active).
Turning to `CC(=O)NNc1ccccc1`, in experiment [6], the Potency entry was “inactive”.
In the case of `C=CC(C)(CCC=C(C)C)OC(=O)c1ccccc1N` (centres undefined), the Potency entry in experiment [6] was “inactive”.
`COP(=O)(OC)OC(Br)C(Cl)(Cl)Br` (centres undefined): the Potency entry in experiment [2] and in experiment [6] was “inactive” each time. Also, the Potency in experiment [9] is 40 µM (active) and 39.9 µM (active); in experiment [4], 7.98 µM (active) and 17.8 µM (active); in experiment [8], 25.2 µM (active) and 22.4 µM (active); in [5] it was 35.6 µM (active); in [7] it was 79.8 µM (active) and inactive.
As to `C[N+]1(CCC(C(N)=O)(c2ccccc2)c2ccccc2)CCCCC1`, the Potency entry in experiment [1], in experiment [3], in experiment [4], in [8], in [5] and in experiment [6] was “inactive” in each case. Also, the Potency result in [7] is “inactive”. Besides, the Potency in experiment [9] is 8.71 µM (active).
Regarding `COc1ccccc1N1CCNCC1`, the Potency result in experiment [9], in experiment [4], in experiment [8], in experiment [5], in experiment [6] and in experiment [7] was “inactive” each time.
Take `C#C[C@]1(O)CC[C@H]2[C@@H]3CCC4=CC(=O)CCC4=C3C=C[C@@]21CC`: the Potency result in experiment [1], in experiment [3], in experiment [5] and in experiment [6] was “inactive” throughout. Further, the Potency in experiment [9] was 5.49 µM (active); in experiment [4], 2.45 µM (active); in experiment [8] it was 0.776 µM (active).
As for `N#CC1(N=NC2(C#N)CCCCC2)CCCCC1`, the Potency result in experiment [1], in experiment [2], in experiment [3] and in experiment [5] was “inactive” throughout. In addition, the Potency was 5.03 µM (active) in [4], 11.2 µM (active) in [8], 38.9 µM (active) in [6] and 11.2 µM (active) in experiment [7].
Regarding `C[N+]1(CCF)[C@@H]2CC[C@H]1CC(OC(=O)C(O)(c1ccccc1)c1ccccc1)C2` (some centres undefined), the Potency result in [1], in experiment [3], in experiment [4], in experiment [8], in experiment [5] and in experiment [6] was “inactive” each time. The Potency entry in [7] was “inactive”. For the same molecule, the Potency in experiment [9] was 17.4 µM (active).
Regarding `Cc1ncc(C[n+]2csc(CCO)c2C)c(N)n1`, the Potency result in experiment [6] was “inactive”.
Take `CC1(C)[C@H](C(=O)O[C@H](C#N)c2cccc(Oc3ccccc3)c2)[C@@H]1C=C(Br)Br`: the Potency result in [9], in experiment [5], in experiment [6] and in [7] was “inactive” in each case. Further, the Potency in [4] is 5.87 µM (active) and 7.1 µM (active); in [8], 1.86 µM (active) and 3.99 µM (active).
